# Measured values: paper PMC7862700, “An all-to-all approach to the identification of sequence-specific readers for epigenetic DNA modifications on cytosine”
# Columns and labels:
# Assay in all cases: DAPPL (digital affinity profiling via proximity ligation, sequencing); 10 mM Tris-HCl pH 7.5, 50 mM NaCl, 1 mM DTT, 4% glycerol, room temperature, 30 min; GST-TFs on glutathione beads, 16-mer random dsDNA library, 0.1% formaldehyde crosslink after washing; high values mean tight binding
# Details in all cases: protein: recombinant; tags: N-terminal GST; dsDNA, one strand shown
# FLI1 = molecular target: T1, FLI1 (Homo sapiens, UniProt Q01543 1-452)
# T1 sequence: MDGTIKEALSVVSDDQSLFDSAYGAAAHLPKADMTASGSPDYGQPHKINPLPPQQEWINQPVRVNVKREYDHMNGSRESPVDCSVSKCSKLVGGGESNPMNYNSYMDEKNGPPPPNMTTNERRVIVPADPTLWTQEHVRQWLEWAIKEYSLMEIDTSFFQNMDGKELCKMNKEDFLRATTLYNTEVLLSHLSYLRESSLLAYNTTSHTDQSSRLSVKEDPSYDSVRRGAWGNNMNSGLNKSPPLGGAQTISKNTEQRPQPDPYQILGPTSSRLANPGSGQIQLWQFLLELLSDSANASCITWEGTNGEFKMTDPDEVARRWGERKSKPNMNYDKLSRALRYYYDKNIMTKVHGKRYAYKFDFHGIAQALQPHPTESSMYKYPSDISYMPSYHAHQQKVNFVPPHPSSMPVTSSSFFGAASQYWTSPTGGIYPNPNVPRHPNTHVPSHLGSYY
# Outline: (§1)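 Human transcription factors carrying a GST fusion were produced in yeast, bound to glutathione beads, tagged with DNA barcodes and pooled together with a tag-only sample. Each pool was held with 200 nmole of a random double-stranded 16-mer DNA library in Tris/NaCl/DTT/glycerol buffer for 30 min at room temperature, then washed, crosslinked in 0.1% formaldehyde, proximity-ligated with BsaI/T4 ligase (1 h, 37 °C), PCR-amplified and sequenced on an Illumina NextSeq500. Binding signal is the read frequency of each hexamer for a given factor divided by its frequency in the tag-only sample.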
# ELK1 = molecular target: T2, ELK1 (Homo sapiens, UniProt P19419 1-428)
# T2 sequence: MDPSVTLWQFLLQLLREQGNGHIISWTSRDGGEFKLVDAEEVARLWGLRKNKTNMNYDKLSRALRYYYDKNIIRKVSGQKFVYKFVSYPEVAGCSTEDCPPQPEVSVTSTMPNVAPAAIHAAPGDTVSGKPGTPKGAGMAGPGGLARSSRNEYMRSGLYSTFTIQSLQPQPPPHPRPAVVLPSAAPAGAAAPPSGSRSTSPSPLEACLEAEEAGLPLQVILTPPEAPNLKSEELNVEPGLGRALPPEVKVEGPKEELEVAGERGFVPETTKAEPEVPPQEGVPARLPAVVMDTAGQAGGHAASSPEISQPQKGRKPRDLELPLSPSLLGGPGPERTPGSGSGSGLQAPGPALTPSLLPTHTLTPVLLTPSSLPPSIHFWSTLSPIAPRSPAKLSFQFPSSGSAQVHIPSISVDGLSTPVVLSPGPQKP
# Outline: as §1
# GABPA = molecular target: T3, GABPA (Homo sapiens, UniProt Q06546 1-454)
# T3 sequence: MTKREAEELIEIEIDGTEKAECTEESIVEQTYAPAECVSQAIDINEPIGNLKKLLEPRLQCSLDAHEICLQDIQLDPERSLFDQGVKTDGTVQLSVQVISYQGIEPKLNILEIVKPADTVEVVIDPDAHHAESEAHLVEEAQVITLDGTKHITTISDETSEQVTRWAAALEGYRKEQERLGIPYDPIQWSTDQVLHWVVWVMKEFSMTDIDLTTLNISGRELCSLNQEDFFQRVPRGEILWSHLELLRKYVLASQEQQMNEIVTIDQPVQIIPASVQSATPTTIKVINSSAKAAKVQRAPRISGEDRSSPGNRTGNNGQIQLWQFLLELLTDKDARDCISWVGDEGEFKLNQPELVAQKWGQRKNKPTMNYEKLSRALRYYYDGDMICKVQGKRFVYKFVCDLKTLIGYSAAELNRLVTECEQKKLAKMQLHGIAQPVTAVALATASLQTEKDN
# Outline: as §1
# ERG = molecular target: T4, ERG (Homo sapiens, UniProt P11308 1-479)
# T4 sequence: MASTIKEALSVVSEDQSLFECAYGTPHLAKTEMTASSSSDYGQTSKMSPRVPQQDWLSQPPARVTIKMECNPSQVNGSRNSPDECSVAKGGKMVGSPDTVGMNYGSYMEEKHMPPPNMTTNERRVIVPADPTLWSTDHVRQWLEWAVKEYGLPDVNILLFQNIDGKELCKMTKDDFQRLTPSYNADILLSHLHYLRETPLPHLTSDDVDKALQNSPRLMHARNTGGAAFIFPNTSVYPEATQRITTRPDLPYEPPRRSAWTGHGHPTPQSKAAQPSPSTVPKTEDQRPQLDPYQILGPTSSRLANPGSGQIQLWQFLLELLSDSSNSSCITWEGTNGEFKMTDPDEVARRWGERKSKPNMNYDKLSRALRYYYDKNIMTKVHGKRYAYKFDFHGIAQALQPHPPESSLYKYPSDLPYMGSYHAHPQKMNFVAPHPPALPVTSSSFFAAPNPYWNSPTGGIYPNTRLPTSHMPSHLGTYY
# Outline: as §1
# ELF1 = ELF1 (Homo sapiens, UniProt P32519 1-619)
# Sequence of ELF1 (P32519 whole entry): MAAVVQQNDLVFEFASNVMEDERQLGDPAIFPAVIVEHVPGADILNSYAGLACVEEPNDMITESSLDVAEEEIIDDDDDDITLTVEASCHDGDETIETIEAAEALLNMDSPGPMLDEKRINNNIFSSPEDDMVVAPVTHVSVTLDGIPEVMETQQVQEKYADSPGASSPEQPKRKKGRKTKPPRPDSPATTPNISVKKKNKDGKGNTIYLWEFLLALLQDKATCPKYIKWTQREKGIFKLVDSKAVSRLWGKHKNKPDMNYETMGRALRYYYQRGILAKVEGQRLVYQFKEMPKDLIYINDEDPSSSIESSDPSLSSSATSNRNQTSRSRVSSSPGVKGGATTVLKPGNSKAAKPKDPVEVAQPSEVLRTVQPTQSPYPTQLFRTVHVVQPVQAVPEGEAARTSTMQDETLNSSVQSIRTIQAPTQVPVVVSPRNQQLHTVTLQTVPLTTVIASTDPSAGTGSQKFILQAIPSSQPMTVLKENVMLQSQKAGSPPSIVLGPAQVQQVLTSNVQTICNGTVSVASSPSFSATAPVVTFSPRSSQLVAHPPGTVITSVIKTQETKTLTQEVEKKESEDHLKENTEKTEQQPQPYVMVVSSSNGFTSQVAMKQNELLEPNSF
# Outline: as §1
# EHF = molecular target: T5, EHF (Homo sapiens, UniProt Q9NZC4 1-300)
# T5 sequence: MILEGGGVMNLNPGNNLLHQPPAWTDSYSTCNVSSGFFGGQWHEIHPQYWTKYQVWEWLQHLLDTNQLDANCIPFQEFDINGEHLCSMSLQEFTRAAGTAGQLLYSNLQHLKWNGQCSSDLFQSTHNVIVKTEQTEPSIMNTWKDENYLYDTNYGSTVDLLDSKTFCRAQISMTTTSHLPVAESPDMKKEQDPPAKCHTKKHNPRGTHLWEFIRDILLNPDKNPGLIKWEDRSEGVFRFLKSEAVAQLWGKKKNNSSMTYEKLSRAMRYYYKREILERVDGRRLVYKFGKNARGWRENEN
# Outline: as §1
# SPI1 = SPI1 (Homo sapiens, UniProt P17947 1-270)
# Outline: as §1
# SPIB = SPIB (Homo sapiens, UniProt Q01892 1-262)
# Sequence of SPIB (Q01892 whole entry): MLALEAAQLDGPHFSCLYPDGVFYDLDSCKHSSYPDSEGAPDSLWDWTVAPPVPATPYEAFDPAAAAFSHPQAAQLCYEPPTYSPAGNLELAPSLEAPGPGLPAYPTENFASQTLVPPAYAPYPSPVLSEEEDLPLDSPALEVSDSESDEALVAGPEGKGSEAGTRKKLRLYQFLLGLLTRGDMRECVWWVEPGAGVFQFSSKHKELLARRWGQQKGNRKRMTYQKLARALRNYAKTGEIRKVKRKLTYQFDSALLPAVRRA
# Outline: as §1
# ELK3 = molecular target: T6, ELK3 (Homo sapiens, UniProt P41970 1-407)
# T6 sequence: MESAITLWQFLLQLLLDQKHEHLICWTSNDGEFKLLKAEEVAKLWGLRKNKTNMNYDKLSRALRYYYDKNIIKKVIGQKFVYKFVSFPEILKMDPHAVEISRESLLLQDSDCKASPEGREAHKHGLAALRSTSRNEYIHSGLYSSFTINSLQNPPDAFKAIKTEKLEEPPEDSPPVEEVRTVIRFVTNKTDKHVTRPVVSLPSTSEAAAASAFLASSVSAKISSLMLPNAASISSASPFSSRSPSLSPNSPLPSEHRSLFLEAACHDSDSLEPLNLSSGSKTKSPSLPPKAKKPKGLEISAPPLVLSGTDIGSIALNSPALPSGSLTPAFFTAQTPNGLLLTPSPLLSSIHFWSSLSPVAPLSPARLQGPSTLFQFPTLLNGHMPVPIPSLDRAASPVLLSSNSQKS
# Outline: as §1
# FEV = molecular target: T7, FEV (Homo sapiens, UniProt Q99581 1-238)
# T7 sequence: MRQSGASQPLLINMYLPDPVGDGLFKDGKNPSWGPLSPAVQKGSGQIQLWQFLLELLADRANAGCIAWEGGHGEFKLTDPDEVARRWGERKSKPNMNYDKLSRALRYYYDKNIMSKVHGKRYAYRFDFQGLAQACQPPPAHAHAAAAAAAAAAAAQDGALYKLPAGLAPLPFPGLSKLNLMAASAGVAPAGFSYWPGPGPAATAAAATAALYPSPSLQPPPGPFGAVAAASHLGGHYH
# Outline: as §1
# ETV5 = ETV5 (Homo sapiens, UniProt P41161 1-510)
# Sequence of ETV5 (P41161 whole entry): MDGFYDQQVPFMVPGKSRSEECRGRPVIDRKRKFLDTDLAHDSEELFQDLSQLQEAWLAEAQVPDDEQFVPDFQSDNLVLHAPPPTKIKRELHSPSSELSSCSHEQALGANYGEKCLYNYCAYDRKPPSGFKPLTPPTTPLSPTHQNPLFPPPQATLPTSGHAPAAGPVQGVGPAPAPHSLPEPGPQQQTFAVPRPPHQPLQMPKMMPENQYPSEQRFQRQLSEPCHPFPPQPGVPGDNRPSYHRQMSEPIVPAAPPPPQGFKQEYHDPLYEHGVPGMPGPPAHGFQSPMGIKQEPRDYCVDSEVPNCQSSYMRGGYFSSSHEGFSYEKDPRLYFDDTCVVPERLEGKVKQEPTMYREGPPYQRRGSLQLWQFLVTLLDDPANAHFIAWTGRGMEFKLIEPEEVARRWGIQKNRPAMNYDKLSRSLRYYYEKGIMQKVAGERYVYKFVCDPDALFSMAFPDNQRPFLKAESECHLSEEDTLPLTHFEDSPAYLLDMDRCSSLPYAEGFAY
# Outline: as §1
# SPIC = molecular target: T8, SPIC (Homo sapiens, UniProt Q8N5J4 1-248)
# T8 sequence: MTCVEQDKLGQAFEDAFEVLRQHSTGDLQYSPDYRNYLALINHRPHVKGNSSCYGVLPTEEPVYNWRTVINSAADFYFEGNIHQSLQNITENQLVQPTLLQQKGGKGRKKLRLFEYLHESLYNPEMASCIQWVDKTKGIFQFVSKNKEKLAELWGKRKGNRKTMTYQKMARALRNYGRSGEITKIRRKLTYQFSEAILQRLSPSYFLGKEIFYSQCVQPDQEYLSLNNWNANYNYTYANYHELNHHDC
# Outline: as §1
# ELF4 = ELF4 (Homo sapiens, UniProt Q99607 1-663)
# Sequence of ELF4 (Q99607 whole entry): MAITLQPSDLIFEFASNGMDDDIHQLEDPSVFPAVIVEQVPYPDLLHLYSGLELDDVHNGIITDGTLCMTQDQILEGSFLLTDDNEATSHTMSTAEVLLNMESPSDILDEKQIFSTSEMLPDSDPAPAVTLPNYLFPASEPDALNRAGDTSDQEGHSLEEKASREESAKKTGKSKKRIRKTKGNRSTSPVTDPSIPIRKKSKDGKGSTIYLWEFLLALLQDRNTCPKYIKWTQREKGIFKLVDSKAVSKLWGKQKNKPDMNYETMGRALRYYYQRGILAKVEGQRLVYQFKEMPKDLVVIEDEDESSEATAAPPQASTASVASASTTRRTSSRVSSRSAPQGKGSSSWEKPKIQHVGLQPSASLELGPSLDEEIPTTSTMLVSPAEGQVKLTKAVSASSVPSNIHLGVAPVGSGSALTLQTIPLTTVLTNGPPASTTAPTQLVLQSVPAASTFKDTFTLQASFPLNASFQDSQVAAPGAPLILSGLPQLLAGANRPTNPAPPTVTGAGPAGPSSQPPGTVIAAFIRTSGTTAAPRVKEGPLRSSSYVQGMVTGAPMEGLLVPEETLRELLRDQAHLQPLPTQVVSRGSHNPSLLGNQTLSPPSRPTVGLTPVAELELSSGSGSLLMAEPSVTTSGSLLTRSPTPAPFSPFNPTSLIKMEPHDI
# Outline: as §1
# ETV1 = ETV1 (Homo sapiens, UniProt P50549 1-477)
# Sequence of ETV1 (P50549 whole entry): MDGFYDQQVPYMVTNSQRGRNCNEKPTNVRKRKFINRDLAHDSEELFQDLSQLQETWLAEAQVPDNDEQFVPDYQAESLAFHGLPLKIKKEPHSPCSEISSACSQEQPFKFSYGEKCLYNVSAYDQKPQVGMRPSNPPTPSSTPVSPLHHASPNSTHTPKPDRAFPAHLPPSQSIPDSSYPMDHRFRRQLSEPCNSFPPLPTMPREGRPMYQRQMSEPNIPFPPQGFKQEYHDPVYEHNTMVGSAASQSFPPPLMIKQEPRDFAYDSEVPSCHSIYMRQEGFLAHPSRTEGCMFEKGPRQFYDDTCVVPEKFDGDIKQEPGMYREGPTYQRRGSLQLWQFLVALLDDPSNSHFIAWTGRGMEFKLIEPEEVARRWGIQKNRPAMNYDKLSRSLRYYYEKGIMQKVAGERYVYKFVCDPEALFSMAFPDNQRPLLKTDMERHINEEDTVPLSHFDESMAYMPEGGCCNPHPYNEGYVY
# Outline: as §1
# ERF = molecular target: T9, ERF (Homo sapiens, UniProt P50548 1-548)
# T9 sequence: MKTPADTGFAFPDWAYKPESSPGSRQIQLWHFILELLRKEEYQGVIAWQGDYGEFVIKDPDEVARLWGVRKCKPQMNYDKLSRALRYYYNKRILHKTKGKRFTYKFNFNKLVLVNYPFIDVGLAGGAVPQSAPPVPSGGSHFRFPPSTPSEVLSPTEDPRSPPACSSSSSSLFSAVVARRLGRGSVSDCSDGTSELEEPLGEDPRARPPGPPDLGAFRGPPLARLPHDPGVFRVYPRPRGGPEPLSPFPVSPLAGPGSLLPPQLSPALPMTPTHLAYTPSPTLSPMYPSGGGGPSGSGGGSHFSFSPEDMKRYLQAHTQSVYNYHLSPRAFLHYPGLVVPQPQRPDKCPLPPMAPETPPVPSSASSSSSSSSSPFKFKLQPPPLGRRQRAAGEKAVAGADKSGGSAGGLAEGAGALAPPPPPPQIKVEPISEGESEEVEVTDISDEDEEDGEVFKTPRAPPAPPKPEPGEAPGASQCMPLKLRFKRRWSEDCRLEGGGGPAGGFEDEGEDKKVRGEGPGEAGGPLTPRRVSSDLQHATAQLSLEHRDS
# Outline: as §1
# ETV3L = molecular target: T10, ETV3L (Homo sapiens, UniProt Q6ZN32 1-361)
# T10 sequence: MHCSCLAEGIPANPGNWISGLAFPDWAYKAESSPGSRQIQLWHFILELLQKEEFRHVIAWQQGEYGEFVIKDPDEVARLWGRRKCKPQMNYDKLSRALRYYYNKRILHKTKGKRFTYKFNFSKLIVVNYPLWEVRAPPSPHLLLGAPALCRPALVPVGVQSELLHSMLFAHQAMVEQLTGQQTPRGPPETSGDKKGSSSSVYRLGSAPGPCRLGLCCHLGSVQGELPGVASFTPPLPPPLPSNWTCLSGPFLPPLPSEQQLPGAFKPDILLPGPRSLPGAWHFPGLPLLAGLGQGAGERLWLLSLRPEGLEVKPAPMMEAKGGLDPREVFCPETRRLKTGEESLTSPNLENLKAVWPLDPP
# Outline: as §1
# ETS2 = molecular target: T11, ETS2 (Homo sapiens, UniProt P15036 1-469)
# T11 sequence: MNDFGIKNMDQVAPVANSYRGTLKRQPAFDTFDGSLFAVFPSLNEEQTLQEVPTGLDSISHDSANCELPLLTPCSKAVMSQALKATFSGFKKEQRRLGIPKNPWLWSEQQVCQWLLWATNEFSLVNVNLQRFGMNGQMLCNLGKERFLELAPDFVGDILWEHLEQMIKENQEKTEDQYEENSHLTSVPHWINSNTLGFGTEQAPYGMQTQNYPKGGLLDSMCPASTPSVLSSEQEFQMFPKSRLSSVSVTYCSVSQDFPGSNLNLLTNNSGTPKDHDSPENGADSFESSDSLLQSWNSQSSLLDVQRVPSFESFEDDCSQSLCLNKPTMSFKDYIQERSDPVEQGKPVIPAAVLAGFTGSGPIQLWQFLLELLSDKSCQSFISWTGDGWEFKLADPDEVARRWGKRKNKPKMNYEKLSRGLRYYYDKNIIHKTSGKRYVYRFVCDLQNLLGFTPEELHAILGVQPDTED
# Outline: as §1
# SPDEF = molecular target: T12, SPDEF (Homo sapiens, UniProt O95238 1-335)
# T12 sequence: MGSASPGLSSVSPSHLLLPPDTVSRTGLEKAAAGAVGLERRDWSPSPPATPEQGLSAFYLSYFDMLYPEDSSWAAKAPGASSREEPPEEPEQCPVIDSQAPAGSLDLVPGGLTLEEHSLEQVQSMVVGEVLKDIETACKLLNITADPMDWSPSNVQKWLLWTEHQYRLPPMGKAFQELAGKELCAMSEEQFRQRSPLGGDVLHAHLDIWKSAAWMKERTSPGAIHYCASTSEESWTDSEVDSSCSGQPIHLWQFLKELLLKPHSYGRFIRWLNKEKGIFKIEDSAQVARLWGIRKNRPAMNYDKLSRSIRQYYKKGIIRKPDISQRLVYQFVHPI
# Outline: as §1
# ETV3 = molecular target: T13, ETV3 (Homo sapiens, UniProt P41162-2 1-143)
# T13 sequence: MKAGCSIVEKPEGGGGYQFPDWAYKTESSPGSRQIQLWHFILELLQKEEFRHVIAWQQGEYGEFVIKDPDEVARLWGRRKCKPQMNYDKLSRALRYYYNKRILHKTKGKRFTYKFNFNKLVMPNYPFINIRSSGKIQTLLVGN
# Outline: as §1
# ETV6 = ETV6 (Homo sapiens, UniProt P41212 1-452)
# Sequence of ETV6 (P41212 whole entry): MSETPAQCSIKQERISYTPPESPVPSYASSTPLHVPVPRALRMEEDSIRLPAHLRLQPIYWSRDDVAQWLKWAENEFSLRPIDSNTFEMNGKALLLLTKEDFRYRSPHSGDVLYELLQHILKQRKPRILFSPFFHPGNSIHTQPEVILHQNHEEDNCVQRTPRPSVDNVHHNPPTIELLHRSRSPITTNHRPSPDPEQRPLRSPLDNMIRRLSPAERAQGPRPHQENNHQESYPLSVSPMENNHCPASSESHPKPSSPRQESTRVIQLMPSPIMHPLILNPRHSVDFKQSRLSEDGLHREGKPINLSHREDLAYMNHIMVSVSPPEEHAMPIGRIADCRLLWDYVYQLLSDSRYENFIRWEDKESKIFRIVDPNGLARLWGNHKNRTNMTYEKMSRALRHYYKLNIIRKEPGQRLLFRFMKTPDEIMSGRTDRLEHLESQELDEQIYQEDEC
# Outline: as §1
sequence,measurement,setting,value
ACGATG,binding signal,FLI1,"1.24 fold enrichment (6-mer frequency, TF over GST control)"
same,binding signal,ELK1,"1.06 fold enrichment (6-mer frequency, TF over GST control)"
same,binding signal,GABPA,"1.17 fold enrichment (6-mer frequency, TF over GST control)"
same,binding signal,ERG,"1.13 fold enrichment (6-mer frequency, TF over GST control)"
same,binding signal,ELF1,"1.06 fold enrichment (6-mer frequency, TF over GST control)"
same,binding signal,EHF,"1.16 fold enrichment (6-mer frequency, TF over GST control)"
same,binding signal,SPI1,"1.17 fold enrichment (6-mer frequency, TF over GST control)"
same,binding signal,SPIB,"1.18 fold enrichment (6-mer frequency, TF over GST control)"
same,binding signal,ELK3,"1.17 fold enrichment (6-mer frequency, TF over GST control)"
same,binding signal,FEV,"1.05 fold enrichment (6-mer frequency, TF over GST control)"
same,binding signal,ETV5,"1.12 fold enrichment (6-mer frequency, TF over GST control)"
same,binding signal,SPIC,"1.03 fold enrichment (6-mer frequency, TF over GST control)"
same,binding signal,ELF4,"1.12 fold enrichment (6-mer frequency, TF over GST control)"
same,binding signal,ETV1,"1.12 fold enrichment (6-mer frequency, TF over GST control)"
same,binding signal,ERF,"1.09 fold enrichment (6-mer frequency, TF over GST control)"
same,binding signal,ETV3L,"1.14 fold enrichment (6-mer frequency, TF over GST control)"
same,binding signal,ETS2,"1.12 fold enrichment (6-mer frequency, TF over GST control)"
same,binding signal,SPDEF,"1.14 fold enrichment (6-mer frequency, TF over GST control)"
same,binding signal,ETV3,"1.08 fold enrichment (6-mer frequency, TF over GST control)"
same,binding signal,ETV6,"1.06 fold enrichment (6-mer frequency, TF over GST control)"
